# Source: PubChem BioAssay (NCATS)
# Results filed as inconclusive are left out. Values without a mark were called inactive. The source made the active and inactive calls. Unless noted, calls follow the shape of the full dose curve. Numbered stars: 1 amine (or outer) side, 2 acyl side, 3 side chain; on linkers, the order of the positions; unused ones are H or OH. Bridge positions count the residues as written; N and C are the ends. Square brackets hold non-standard residues; d marks the D form. Peptide text beside a SMILES is read from it. I, II: the chains in the order shown. Actinocin(9to1) = Cc1c2oc3c(C)ccc(C(=O)[*:1])c3nc-2c(C(=O)[*:2])c(N)c1=O; NMeV = CN[C@H](C(=O)O)C(C)C; Sar = CNCC(=O)O
# Assay: Cell Viability - Jurkat (AID 426;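 active = dose-dependent loss of cell ATP signal giving a full or clear fitted curve, ranked by lower potency value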;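 also: cells exposed to compound for 40 hours at 37 °C before ATP read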)
# Details: qHTS
# Procedure, shortened: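 Cytotoxicity taken as drop in cellular ATP (CellTiter-Glo luminescence, 20 min room temperature) after 40 hr, 37C treatment of 5000 Jurkat Clone E6-1 cells per well; concentration-response fitted with Hill equation for AC50.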
# Potency is read from the fitted curve at half-maximal effect.
row,SMILES,Potency
1,O=c1ccc2ccccc2o1,> 92 µM
2,CC/C(=C(/CC)c1ccc(O)cc1)c1ccc(O)cc1,21.5 µM (active)
3,COc1cccc2c1C(=O)c1c(O)c3c(c(O)c1C2=O)C[C@@](O)(C(=O)CO)C[C@@H]3O[C@H]1C[C@H](N)[C@H](O)[C@H](C)O1,0.0218 µM (active)
4,"Cc1c2oc3c(C)ccc(C(=O)N[C@@H]4C(=O)N[C@H](C(C)C)C(=O)N5CCC[C@H]5C(=O)N(C)CC(=O)N(C)[C@@H](C(C)C)C(=O)O[C@@H]4C)c3nc-2c(C(=O)N[C@@H]2C(=O)N[C@H](C(C)C)C(=O)N3CCC[C@H]3C(=O)N(C)CC(=O)N(C)[C@@H](C(C)C)C(=O)O[C@@H]2C)c(N)c1=O (I: T[dV]P[Sar][NMeV] / II: T[dV]P[Sar][NMeV]; ester I:1-I:C, II:1-II:C; linker I:N-II:N via Actinocin(9to1))",0.0015 µM (active)
5,O=C(O)CCCCC(=O)O,> 92 µM
6,NC(=NCCCCCCN=C(N)/N=C(\N)Nc1ccc(Cl)cc1)/N=C(\N)Nc1ccc(Cl)cc1,42.1 µM (active)
7,C[C@]12CC[C@@H]3c4ccc(O)cc4CC[C@H]3[C@@H]1CC[C@@H]2O,25.8 µM (active)
8,CCCCCCc1ccc(O)cc1O,> 92 µM
9,CC(O)C(=O)O (configuration not stated),> 92 µM
10,C=CCc1ccc(O)c(OC)c1,> 92 µM
11,Nc1ccc(C(=O)O)cc1,> 92 µM

# Assay: Cell Viability - Hek293 (AID 427;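 active = compounds whose dose-response curve shows a full or clear partial loss of cell viability, called from curve shape rather than a numeric limit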;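 also: cells exposed to compound for 40 hours at 37 °C before reading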)
# Details: qHTS
# Procedure, shortened: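 qHTS, human embryonic kidney (adenovirus-transformed) cells; 40 hr cpd, 37 °C; CellTiter-Glo ATP luminescence. Norm: DMSO = 0, 100 uM tamoxifen = 100% inhibition. Hill-fit AC50.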
row,SMILES,Potency
1,O=c1ccc2ccccc2o1,> 92 µM
2,COc1cccc2c1C(=O)c1c(O)c3c(c(O)c1C2=O)C[C@@](O)(C(=O)CO)C[C@@H]3O[C@H]1C[C@H](N)[C@H](O)[C@H](C)O1,0.0255 µM (active)
3,"Cc1c2oc3c(C)ccc(C(=O)N[C@@H]4C(=O)N[C@H](C(C)C)C(=O)N5CCC[C@H]5C(=O)N(C)CC(=O)N(C)[C@@H](C(C)C)C(=O)O[C@@H]4C)c3nc-2c(C(=O)N[C@@H]2C(=O)N[C@H](C(C)C)C(=O)N3CCC[C@H]3C(=O)N(C)CC(=O)N(C)[C@@H](C(C)C)C(=O)O[C@@H]2C)c(N)c1=O (I: T[dV]P[Sar][NMeV] / II: T[dV]P[Sar][NMeV]; ester I:1-I:C, II:1-II:C; linker I:N-II:N via Actinocin(9to1))",0.00102 µM (active)
4,O=C1OC(c2ccc(O)cc2)(c2ccc(O)cc2)c2ccccc21,> 92 µM
5,O=C(O)CCCCC(=O)O,> 92 µM
6,COC1=CC(=O)C[C@@H](C)[C@]12Oc1c(Cl)c(OC)cc(OC)c1C2=O,> 92 µM
7,CN(C)/N=N/c1nc[nH]c1C(N)=O,> 92 µM
8,NC(=NCCCCCCN=C(N)/N=C(\N)Nc1ccc(Cl)cc1)/N=C(\N)Nc1ccc(Cl)cc1,45.6 µM (active)
9,CCCCCCc1ccc(O)cc1O,> 92 µM
10,CC(O)C(=O)O (configuration not stated),> 92 µM
11,C=CCc1ccc(O)c(OC)c1,> 92 µM
12,Nc1ccc(C(=O)O)cc1,> 92 µM

# Assay: Cell Viability - HepG2 (AID 433);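 also: cells exposed to compound for 40 hours; potency for ATP loss meaning cytotoxicity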
# Details: qHTS
# Procedure, shortened: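 HepG2 hepatocellular carcinoma cells (1500/well) were treated with compounds for 40 h at 37 °C in complete medium; intracellular ATP was read by CellTiter-Glo luminescence. Data were normalized to DMSO and 100 uM tamoxifen, and AC50 came from Hill fits.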
row,SMILES,Potency
1,O=c1ccc2ccccc2o1,> 92 µM
2,CC/C(=C(/CC)c1ccc(O)cc1)c1ccc(O)cc1,> 92 µM
3,COc1cccc2c1C(=O)c1c(O)c3c(c(O)c1C2=O)C[C@@](O)(C(=O)CO)C[C@@H]3O[C@H]1C[C@H](N)[C@H](O)[C@H](C)O1,> 92 µM
4,"Cc1c2oc3c(C)ccc(C(=O)N[C@@H]4C(=O)N[C@H](C(C)C)C(=O)N5CCC[C@H]5C(=O)N(C)CC(=O)N(C)[C@@H](C(C)C)C(=O)O[C@@H]4C)c3nc-2c(C(=O)N[C@@H]2C(=O)N[C@H](C(C)C)C(=O)N3CCC[C@H]3C(=O)N(C)CC(=O)N(C)[C@@H](C(C)C)C(=O)O[C@@H]2C)c(N)c1=O (I: T[dV]P[Sar][NMeV] / II: T[dV]P[Sar][NMeV]; ester I:1-I:C, II:1-II:C; linker I:N-II:N via Actinocin(9to1))",> 92 µM
5,O=C1OC(c2ccc(O)cc2)(c2ccc(O)cc2)c2ccccc21,> 92 µM
6,O=C(O)CCCCC(=O)O,> 92 µM
7,COC1=CC(=O)C[C@@H](C)[C@]12Oc1c(Cl)c(OC)cc(OC)c1C2=O,> 92 µM
8,CN(C)/N=N/c1nc[nH]c1C(N)=O,> 92 µM
9,NC(=NCCCCCCN=C(N)/N=C(\N)Nc1ccc(Cl)cc1)/N=C(\N)Nc1ccc(Cl)cc1,39.6 µM (active)
10,C[C@]12CC[C@@H]3c4ccc(O)cc4CC[C@H]3[C@@H]1CC[C@@H]2O,> 92 µM
11,CCCCCCc1ccc(O)cc1O,> 92 µM
12,CC(O)C(=O)O (configuration not stated),> 92 µM
13,C=CCc1ccc(O)c(OC)c1,> 92 µM
14,Nc1ccc(C(=O)O)cc1,> 92 µM
